Data taken from the supplement of paper PMC10849652.
The full data set covers some 7,900 targets. This sample favours those with a hit. About 0.6% of all pairs of compound and target were hits.

How the values were obtained:
Assay in all cases: log2 fold change, soluble protein after heating vs DMSO (PISA); higher = thermal stabilisation; K562 cells, 10 uM, 30 min; active = over 0.2 and 3.5 SD of the protein, either way, in both replicates (recomputed)
[1] = compound: C1=CC=C(C=C1)[C@H](COC2=CC3=C(C=C2)NC(=O)N3)NC(=O)C4=CC=CN(C4=O)CC5=CC(=C(C=C5)F)F
Method in brief: (§1)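 Soluble protein was quantified by TMTpro 16plex LC-MS/MS after channel sums were equalised. It was obtained as the supernatant after 21,000xg for 90 min from pooled aliquots of K562 cells (2×10^6 cells/mL, 10 μM compound, 30 min) heated for 3 min across 48°C-58°C and extracted in PBS with 0.5% NP-40 at 4°C. Thermal stability values are relative to control samples and come from duplicates. They are given as log2 fold changes.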

[2] = compound: CC1=C(SC2=C1C(=N[C@H](C3=NN=C(N32)C)CC(=O)N)C4=CC=C(C=C4)Cl)C
Method in brief: as §1

[3] = compound: CC1=C2C(=CC=C1)N=C(N(C2=O)C3=CC=CC=C3C)CN4C=NC5=C(N=CN=C54)N
Method in brief: as §1

[4] = compound: Cc1sc2c(c1C)C(c1ccc(Cl)cc1)=N[C@@H](CC(=O)OC(C)(C)C)c1nnc(C)n1-2
Method in brief: as §1

[5] = compound: c1ccc([C@@H]2C[C@H]2NC2CCNCC2)cc1
Method in brief: as §1

Measured: log2 fold change

NME7 (UniProt Q9Y5B8)
UniProt Q9Y5B8, sequence (Q9Y5B8 whole entry, looked up): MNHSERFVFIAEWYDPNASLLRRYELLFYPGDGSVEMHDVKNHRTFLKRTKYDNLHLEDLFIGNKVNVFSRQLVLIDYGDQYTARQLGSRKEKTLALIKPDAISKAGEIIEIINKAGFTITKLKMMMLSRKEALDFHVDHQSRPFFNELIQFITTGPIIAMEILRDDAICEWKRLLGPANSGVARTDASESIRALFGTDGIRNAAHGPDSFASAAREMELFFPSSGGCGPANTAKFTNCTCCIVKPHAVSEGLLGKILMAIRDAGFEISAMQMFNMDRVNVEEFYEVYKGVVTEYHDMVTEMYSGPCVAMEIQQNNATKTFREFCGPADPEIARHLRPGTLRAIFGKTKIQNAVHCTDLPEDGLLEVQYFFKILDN
inactive: [1] -0.112 | [2] 0.098 | [3] 0.175 | [4] 0.096 | [5] -0.038

NA, A0A0B4J2A0
inactive: [1] -0.035 | [2] -0.005 | [3] 0.015 | [4] -0.097 | [5] -0.007

NDUFB8 (UniProt O95169)
UniProt O95169, sequence (O95169 whole entry, looked up): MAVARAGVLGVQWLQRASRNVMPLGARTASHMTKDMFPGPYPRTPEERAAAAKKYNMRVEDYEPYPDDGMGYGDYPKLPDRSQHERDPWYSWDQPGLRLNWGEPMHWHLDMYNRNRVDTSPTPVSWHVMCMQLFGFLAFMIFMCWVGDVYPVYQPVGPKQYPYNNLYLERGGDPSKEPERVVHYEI
inactive: [1] 0.049 | [2] 0.045 | [3] 0.02 | [4] -0.002 | [5] 0.089

NPM3 (UniProt O75607)
UniProt O75607, sequence (O75607 whole entry, looked up): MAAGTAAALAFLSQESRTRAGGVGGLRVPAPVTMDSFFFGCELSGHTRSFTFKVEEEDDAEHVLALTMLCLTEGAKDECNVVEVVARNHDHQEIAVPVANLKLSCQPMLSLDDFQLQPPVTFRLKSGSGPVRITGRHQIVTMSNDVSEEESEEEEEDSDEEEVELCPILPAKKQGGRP
inactive: [1] 0.066 | [2] -0.08 | [3] -0.087 | [4] 0.107 | [5] -0.019

NDUFA7 (UniProt O95182)
UniProt O95182, sequence (O95182 whole entry, looked up): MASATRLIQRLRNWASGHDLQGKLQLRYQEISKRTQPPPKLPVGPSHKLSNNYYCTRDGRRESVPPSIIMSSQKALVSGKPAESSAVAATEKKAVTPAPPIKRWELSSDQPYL
inactive: [1] 0.007 | [2] 0.002 | [3] 0.007 | [4] 0.008 | [5] 0.034

NFE2 (UniProt Q16621)
UniProt Q16621, sequence (Q16621 whole entry, looked up): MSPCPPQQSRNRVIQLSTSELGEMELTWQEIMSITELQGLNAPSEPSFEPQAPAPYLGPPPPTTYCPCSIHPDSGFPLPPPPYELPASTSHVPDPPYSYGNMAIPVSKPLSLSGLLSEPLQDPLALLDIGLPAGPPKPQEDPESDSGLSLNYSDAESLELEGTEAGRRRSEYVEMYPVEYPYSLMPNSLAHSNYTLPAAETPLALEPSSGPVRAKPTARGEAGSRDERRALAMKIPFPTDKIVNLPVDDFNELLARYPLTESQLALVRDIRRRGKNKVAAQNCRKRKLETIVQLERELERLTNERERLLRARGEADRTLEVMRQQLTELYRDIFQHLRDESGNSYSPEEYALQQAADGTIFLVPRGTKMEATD
inactive: [1] 0.054 | [2] -0.004 | [3] 0.12 | [4] 0.087 | [5] 0.145

MPP1 (UniProt Q00013)
UniProt Q00013, sequence (Q00013 whole entry, looked up): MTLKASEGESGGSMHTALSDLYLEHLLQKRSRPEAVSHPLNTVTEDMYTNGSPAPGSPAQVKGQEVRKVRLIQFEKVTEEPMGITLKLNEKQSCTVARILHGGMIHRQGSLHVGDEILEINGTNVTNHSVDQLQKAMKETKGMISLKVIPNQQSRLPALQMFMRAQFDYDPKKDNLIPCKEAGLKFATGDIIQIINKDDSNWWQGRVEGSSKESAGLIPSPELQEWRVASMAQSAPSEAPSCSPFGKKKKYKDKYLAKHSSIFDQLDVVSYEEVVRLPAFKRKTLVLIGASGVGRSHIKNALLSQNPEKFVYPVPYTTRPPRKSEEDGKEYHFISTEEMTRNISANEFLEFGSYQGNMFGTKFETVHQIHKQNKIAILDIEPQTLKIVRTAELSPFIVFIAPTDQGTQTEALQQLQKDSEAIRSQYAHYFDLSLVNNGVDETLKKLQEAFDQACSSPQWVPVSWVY
inactive: [1] -0.055 | [2] -0.06 | [3] 0.051 | [4] -0.024 | [5] 0.013

MRPS33 (UniProt Q9Y291)
inactive: [1] 0.005 | [2] -0.057 | [3] -0.114 | [4] 0.098 | [5] -0.002

NUMA1 (UniProt Q14980)
UniProt Q14980, sequence (Q14980 whole entry, looked up): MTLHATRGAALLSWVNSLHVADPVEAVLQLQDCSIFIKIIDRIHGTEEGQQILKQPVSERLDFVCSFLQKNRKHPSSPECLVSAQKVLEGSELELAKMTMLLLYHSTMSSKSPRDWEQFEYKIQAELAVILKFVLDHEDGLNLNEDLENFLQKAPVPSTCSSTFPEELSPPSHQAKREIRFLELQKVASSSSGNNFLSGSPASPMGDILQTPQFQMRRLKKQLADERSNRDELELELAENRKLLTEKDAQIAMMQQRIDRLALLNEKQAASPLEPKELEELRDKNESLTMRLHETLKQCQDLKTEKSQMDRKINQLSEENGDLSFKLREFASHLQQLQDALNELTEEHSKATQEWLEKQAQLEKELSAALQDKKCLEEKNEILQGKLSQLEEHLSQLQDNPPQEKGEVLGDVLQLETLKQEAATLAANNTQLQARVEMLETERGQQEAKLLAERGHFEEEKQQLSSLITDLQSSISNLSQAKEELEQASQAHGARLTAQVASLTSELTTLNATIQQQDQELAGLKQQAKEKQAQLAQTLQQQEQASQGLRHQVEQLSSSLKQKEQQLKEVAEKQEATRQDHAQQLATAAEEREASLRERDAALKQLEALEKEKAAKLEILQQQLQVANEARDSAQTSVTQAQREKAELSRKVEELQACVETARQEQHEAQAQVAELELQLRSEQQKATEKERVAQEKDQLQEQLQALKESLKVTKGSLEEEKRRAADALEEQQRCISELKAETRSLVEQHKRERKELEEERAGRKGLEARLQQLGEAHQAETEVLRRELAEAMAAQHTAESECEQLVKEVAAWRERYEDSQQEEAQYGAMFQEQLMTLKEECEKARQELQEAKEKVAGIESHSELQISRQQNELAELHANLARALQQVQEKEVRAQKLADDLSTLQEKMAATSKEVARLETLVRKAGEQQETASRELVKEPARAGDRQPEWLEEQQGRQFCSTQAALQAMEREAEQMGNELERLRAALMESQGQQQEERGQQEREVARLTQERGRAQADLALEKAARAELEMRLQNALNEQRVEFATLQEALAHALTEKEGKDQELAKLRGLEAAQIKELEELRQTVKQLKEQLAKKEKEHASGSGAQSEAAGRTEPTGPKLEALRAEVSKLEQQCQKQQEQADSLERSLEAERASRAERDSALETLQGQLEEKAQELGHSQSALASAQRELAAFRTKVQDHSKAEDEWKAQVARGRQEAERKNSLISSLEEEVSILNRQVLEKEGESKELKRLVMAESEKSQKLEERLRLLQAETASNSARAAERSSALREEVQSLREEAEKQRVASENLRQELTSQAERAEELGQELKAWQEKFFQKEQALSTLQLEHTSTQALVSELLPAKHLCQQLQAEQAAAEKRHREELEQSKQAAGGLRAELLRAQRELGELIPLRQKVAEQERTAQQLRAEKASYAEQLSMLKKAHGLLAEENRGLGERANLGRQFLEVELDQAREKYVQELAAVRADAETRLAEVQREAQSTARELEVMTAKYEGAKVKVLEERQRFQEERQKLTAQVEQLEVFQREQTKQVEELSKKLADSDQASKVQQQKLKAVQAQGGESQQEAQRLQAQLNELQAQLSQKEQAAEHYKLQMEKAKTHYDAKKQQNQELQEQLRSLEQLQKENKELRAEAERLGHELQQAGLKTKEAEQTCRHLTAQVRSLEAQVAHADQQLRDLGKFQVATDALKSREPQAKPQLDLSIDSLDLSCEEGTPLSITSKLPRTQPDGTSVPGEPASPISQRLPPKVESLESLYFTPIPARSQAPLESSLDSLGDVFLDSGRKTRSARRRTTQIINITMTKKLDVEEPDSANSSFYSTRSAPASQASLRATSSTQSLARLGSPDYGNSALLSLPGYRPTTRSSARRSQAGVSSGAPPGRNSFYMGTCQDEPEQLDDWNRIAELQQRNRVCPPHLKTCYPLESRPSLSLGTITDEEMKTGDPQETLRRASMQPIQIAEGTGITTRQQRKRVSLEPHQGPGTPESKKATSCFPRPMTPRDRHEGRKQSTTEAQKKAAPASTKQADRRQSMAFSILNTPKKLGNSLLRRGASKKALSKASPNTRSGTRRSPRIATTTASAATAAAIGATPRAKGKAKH
inactive: [1] 0.027 | [2] -0.05 | [3] -0.009 | [4] 0.022 | [5] 0.014
